This is an account of results in PubChem BioAssay AID463173 (ICCB-Longwood Screening Facility, Harvard Medical School, 2010).

The structures appear in SMILES notation. About 4,300 (8.3%) of roughly 52,000 compounds were called active. For the sample, actives were picked, then their nearest neighbours and some compounds at random. A number with no mark means an inactive call. Cut-off read from the data, not from the text of the source: active = survival mostly below about 52% (no sharp cut-off); inactive = mostly above about 56%.

This test relates to DeltatarO mutant. In words: growth inhibition of S. aureus wild type versus tarO mutant, primary screen, teichoic acid synthesis inhibitors, RN4220, OD600 (AID 463173). The following applies: OD600, 18 h, stronger effect = lower value, screened at 18.75 µg/mL (by protocol).
Regarding `CCOC(=O)c1nnn(C(CC)C(=O)Nc2ccc(F)cc2)c1C(=O)OCC` (stereo unspecified), the survival was 119%.

On to `Cc1cc2c(cc1S(=O)(=O)Nc1cccc(C#N)c1)OCC(=O)N2`, for which the survival was 93%.

Consider `CSc1ccc(CCNC(=O)CCCn2c(=O)c3cccn3c3ccccc32)cc1`, for which the survival is 42% (active).

On to `COc1ccccc1CNC(=O)c1c2c(nc3ccccc13)C(=O)N(C1CCCCC1)C2`, for which the survival was 99%.

For `Cc1ccc(NCc2nnc(SCC(=O)N3CCOCC3)o2)c(C)c1`, the survival was 74%.

As for `Cc1ccc2c(c1)c(=O)c1ccccc1n2CCCC(=O)Nc1ccc(Cl)cc1C`, the survival is 45% (active).

As for `Cc1cc(OCCCn2c(CCNC(=O)C3CCCCC3)nc3ccccc32)ccc1Cl`, the survival was 4% (active).

In the case of `CCOc1cccc2sc(NC(=O)c3ccc(S(=O)(=O)N4CCCCC4)cc3)nc12`, the survival is 94%.

Turning to `CCc1ccccc1NC(=O)C1CCN(c2nn3c(=O)cc(C)nc3s2)CC1`, the survival is 81%.

Consider `Cc1ccc(-n2ncc(C(=O)NCCCN3CCCCC3)c2C2CCN(C(=O)OC(C)(C)C)CC2)c(C)c1`, for which the survival is 46% (active).

For the molecule `O=C(O)CSCCn1cccn1`, the survival was 93%.

`CCc1ccc(N2C(=O)C3C(C(=O)OC)=NN(C(C)=O)C3C2=O)cc1` (stereo unspecified): the survival was 75%.

Turning to `Cc1ccc(NC(=O)CSc2nc3n[nH]c(C)c3c(=N)n2-c2cccc(C)c2)cc1`, the survival is -5% (active).

Take `COc1ccc(S(=O)(=O)N2CCN(Cc3ccc4c(c3)OCO4)CC2)cc1OC`: the survival is 43% (active).

Regarding `O=C1C(=Cc2ccc3c(c2)OCO3)C(=O)c2ccccc21`, the survival is 64%.

As for `Cc1ccc(NC(=O)Cn2c(=O)n(CCCCC(=O)NCc3ccccc3Cl)c(=O)c3ccccc32)cc1`, the survival was 83%.

For `COc1ccc(CNC(=O)c2cc3c(s2)-c2ccccc2OC3)cc1`, the survival is 64%.

`CCOCCc1nn2c(=O)cc(COC(=O)C(CC)c3ccccc3)nc2s1` (stereo unspecified): the survival was 55%.

With `COc1ccc(OC)c(CNC(=O)c2ccccc2NC(=O)c2nsc3ccccc23)c1`, the survival was 92%.

As for `COc1cc(/C=C(\C#N)C(=O)Nc2ccc(C)cc2)ccc1OCc1cc(=O)n2nc(C)sc2n1`, the survival was 78%.

In the case of `Cc1nc2ccn(Cc3cccs3)c(=O)c2cc1C(=O)NCc1ccc(Br)cc1`, the survival was 70%.

As for `CCOC(=O)C1CCC(CN(Cc2ccc(OC)cc2)S(=O)(=O)c2ccc(F)c(C(=O)Nc3cc(Cl)ccc3OC)c2)CC1` (stereo unspecified), the survival is 83%.

For the molecule `COc1ccc(OC)c(NC(=O)c2c(C)oc3ncnc(N4CCOCC4)c23)c1`, the survival was 134%.

As for `CCCCOc1cccc(C(=O)Nc2ccc3oc(-c4cccnc4)nc3c2)c1`, the survival was 46% (active).

In the case of `CCC(Cc1ccccc1)NC(=O)CN1C(=O)COc2ccc(S(=O)(=O)N3CCCCCC3)cc21` (stereo unspecified), the survival was 113%.

In the case of `CCc1ccc(NC(=O)Cn2c(=O)n(-c3cc(C)cc(C)c3)c(=O)c3oc4ccccc4c32)cc1`, the survival was 73%.

On to `O=S(=O)(NCC(c1cccs1)S(=O)(=O)c1ccccc1)c1ccc(F)cc1` (stereo unspecified), for which the survival is 46% (active).

`NC(=O)CN(C1CCCCC1)S(=O)(=O)c1ccc(Br)cc1`: the survival is 96%.

On to `CCc1ccc(-n2nc3cc(C)c(NC(=O)c4cc(Cl)ccc4OC)cc3n2)cc1`, for which the survival is 86%.

Turning to `Cc1ccc(NC(=O)Nc2csc3c2CCCC3)c(C)c1`, the survival is 63%.

As to `COc1ccc(C)cc1NS(=O)(=O)c1ccc2c(c1)[C@H]1C=CC[C@H]1[C@@H](c1cccc(Cl)c1)N2`, the survival was 57%.

For the molecule `CCOC(=O)CC(NC(=O)c1cc2cc(OC)ccc2oc1=O)c1ccc(OC)cc1` (stereo unspecified), the survival was 74%.

As to `CCOc1ccc(Sc2cc(C(=O)NCCc3ccccc3)c3ccccc3n2)cc1`, the survival is 73%.

With `CCOC(=O)c1c(-c2ccccc2)oc2cc(Br)c(OCC(N)=O)cc12`, the survival was 79%.

`Cc1c(Cl)cccc1NC(=O)NCCOCCn1c(=O)oc2ccccc21`: the survival was 51%.

`CCc1ccc2c(c1)c(=O)c(C(=O)c1ccc(C)cc1)cn2CC(=O)Nc1ccc2c(c1)OCCO2`: the survival was 61%.

On to `CCOc1ccc(N(CC(=O)OC)S(=O)(=O)c2ccc3c(c2)n(C)c(=O)c(=O)n3C)cc1`, for which the survival was 46% (active).

Take `Cc1ccc(NC(=O)c2ccc(NC(=O)CCS(=O)(=O)c3cccs3)cc2)cc1F`: the survival was 81%.

With `COc1ccc(-c2ccc(CCC(=O)O)n2-c2ccc(Cl)cc2C)cc1`, the survival is 47% (active).

For the molecule `Oc1ccccc1-c1nc(/C=C/c2ccccc2Cl)no1`, the survival is 67%.

Consider `CCOC(=O)c1c(Nc2cc(C)cc(C)c2)nnc(-c2ccccc2)c1-c1ccccc1`, for which the survival is 32% (active).

`CCCCNc1nc2c(-c3cccc(Br)c3)nnn2c2ccccc12`: the survival is 101%.

With `COCc1cc(C)nc2sc3c(c12)NC(c1ccc(O)cc1)N(c1ccc(OC)cc1)C3=O` (stereo unspecified), the survival is 76%.

Regarding `OP(Oc1ccccc1)(Oc1ccccc1)=P(O)(Oc1ccccc1)Oc1ccccc1`, the survival is 97%.

`N#CCSc1nc(N)cc(N)n1`: the survival is 52% (active).

Turning to `O=C(NCc1ccccc1)c1ccc2c(c1)N(Cc1cccc(Cl)c1)C(=O)c1ccccc1S2(=O)=O`, the survival was 93%.

For `COc1ccc(-c2c(C)c3cc(OC(=O)N4CCOCC4)ccc3oc2=O)cc1`, the survival was 79%.

Regarding `COc1ccc(-c2nc3cnccn3c2NCc2ccc3c(c2)OCO3)cc1CN1CCOCC1`, the survival is 88%.

`CCOc1cc(-c2ccc(OC(=O)c3ccc(OC)cc3)c(OC)c2)cc(=O)c2c(C)oc(C)c12`: the survival is 41% (active).

In the case of `Cc1ccc(CCNC(=O)c2cc3c(s2)-c2c(C)cccc2OC3)cc1`, the survival was 93%.

Consider `COc1ccc(N2C(=O)C(C)C(Cc3ccc(C)cc3)C2=O)cc1` (stereo unspecified), for which the survival is 103%.

In the case of `Cc1cc(C)c2c(=O)c3c(oc2c1)C(=O)N(CCCOC(C)C)C3c1ccccc1F` (stereo unspecified), the survival is 67%.

`Cc1cc(C)cc(-n2ccnc(NCCc3ccccc3)c2=O)c1`: the survival was 101%.

`Cc1cc(=O)[nH]c2nnc(SCCC(C)C)n12`: the survival was 73%.

Regarding `COc1ccc(CNC(=O)CSc2n[nH]c(-c3ccc(OC)cc3)n2)cc1`, the survival is -5% (active).

Regarding `CN(c1ccc(C(=O)NCc2cccnc2)cc1)S(C)(=O)=O`, the survival was 73%.

On to `COc1ccc2nc(NC(=O)c3cc(=O)c4cc(C)c(C)cc4o3)sc2c1`, for which the survival was 58%.

As for `Cc1ccc(CNC(=O)c2ccc(CSCc3cccc(C)c3)o2)cc1`, the survival was 93%.

Take `Cc1ccc(Cl)cc1NC(=O)COC(=O)CC(C)(C)CC1=NS(=O)(=O)c2ccccc2N1`: the survival was 84%.

With `Cc1ccc(-c2nn(CC(=O)NCc3ccccc3)c3c2cnc2ccc(F)cc23)cc1C`, the survival was 75%.

As for `CCc1ccc(N(CC)C(=O)c2cc3c(=O)oc4ccc(C)cc4c3s2)cc1`, the survival was 42% (active).

For the molecule `O=C(Nc1ccc(F)c(Cl)c1)C1CCN(c2ncccn2)CC1`, the survival was 63%.

As for `Cc1ccc(OCC(=O)Nc2ccc3nc(SCC(=O)Nc4ccc(C)cc4C)sc3c2)cc1`, the survival was 73%.

Take `CCOC(=O)c1ccccc1NC(=O)Cn1c(=O)n(Cc2nc(-c3ccccc3)no2)c(=O)c2ccccc21`: the survival was 72%.

Take `Cn1c(COc2ccccc2Br)nc2ccccc21`: the survival is 92%.

For `CCOc1ccc(C(=O)c2cn(CC(=O)Nc3ccc(OC)cc3)c3cc4c(cc3c2=O)OCO4)cc1`, the survival is 69%.

`Cc1cc2c(cc1S(=O)(=O)N(CCN(C)C)Cc1ccccc1)OCC(=O)N2`: the survival was 102%.

Turning to `C/C=N/NC(=O)c1ccccc1`, the survival was 93%.

`O=C(Nc1cccc(C(F)(F)F)c1)c1cccnc1NCCO`: the survival was 77%.

As to `CCc1cccc(NC(=O)CSc2nc3ccccc3nc2N2CCCCC2)c1`, the survival is -6% (active).

For the molecule `COc1ccccc1CC(NC(C)=O)C(=O)N1CCN(C(=O)c2cccs2)CC1` (stereo unspecified), the survival is 97%.

Consider `COc1ccccc1-n1c(=O)c2c3c(sc2n(Cc2ccccc2F)c1=O)CN(C(C)=O)CC3`, for which the survival is 120%.

In the case of `Cc1cccc(NC(=O)c2ccc(F)c(S(=O)(=O)N3CCN(c4ccc(F)cc4)CC3)c2)c1`, the survival is -1% (active).

Regarding `CCOC(=O)c1cnn(-c2ccc(C(=O)Nc3ccc(OC(F)(F)F)cc3)cc2)c1N`, the survival is 124%.

With `COc1cccc(NC(=O)CN2C=NS(=O)(=O)c3ccccc32)c1`, the survival is 122%.

Turning to `COc1ccc(-c2noc(-c3ccc(NC4CCCCC4)c([N+](=O)[O-])c3)n2)cc1OC`, the survival was 68%.

Regarding `COc1ccc(C(=O)N2CCC(C(=O)Nc3ccc(Cl)cc3)CC2)cc1`, the survival was 127%.

For `COc1cccc(C(=O)Nc2nc3ccc(S(=O)(=O)N4CCCC4)cc3s2)c1`, the survival is 79%.

With `Nc1ncnc2nc(SCC(=O)O)[nH]c12`, the survival is 86%.

Take `N#Cc1ccc(CSCC(=O)NN=C2CCCC2)cc1`: the survival was 65%.

As to `Cc1oc(-c2cccc(Cl)c2)nc1CN1CCCC(C(=O)NCc2ccc(F)cc2)C1` (stereo unspecified), the survival is 52%.

With `Cc1cc2c(cc1S(=O)(=O)N(CCN(C)C)Cc1ccco1)OCC(=O)N2`, the survival is 98%.

Take `Cn1c(=O)c2c(nc(SCC(=O)Nc3ccc(OC(F)(F)F)cc3)n2Cc2cccc(C(F)(F)F)c2)n(C)c1=O`: the survival was 86%.

Regarding `CC(C)c1cc(C(=O)NCc2ccccc2)no1`, the survival is 54%.

Regarding `COC(=O)c1scc(-c2ccc(C)cc2)c1S(=O)(=O)N1CCN(c2ccccc2F)CC1`, the survival is 118%.

For the molecule `CCOC(=O)c1c(SCC(=O)Nc2cccc(C)c2C)nc(=O)[nH]c1C`, the survival is 67%.

On to `CCOc1ccc(NC(=O)Cn2ccn3nc(-c4ccc(OC)c(OC)c4)cc3c2=O)cc1`, for which the survival was 102%.

With `Cc1ccc2cccc(NC(=O)c3cccc4ccccc34)c2n1`, the survival was -2% (active).

On to `COc1ccc(CN2CCN(Cc3cc(=O)oc4cc(C)ccc34)CC2)c(OC)c1OC`, for which the survival was 101%.

As for `COc1cc(-c2noc(-c3ccc(NCCc4ccccc4)c([N+](=O)[O-])c3)n2)cc(OC)c1OC`, the survival is 66%.

As to `Cc1ccc(CCNC(=O)Cn2ncc3c([nH]c4ccc(C)cc43)c2=O)cc1`, the survival was 119%.

For the molecule `COc1ccc(-c2onc(C)c2C)cc1S(=O)(=O)NCc1ccco1`, the survival is 67%.

In the case of `CC(=O)C1=C(c2ccc(Cl)c(Cl)c2)N(C(C)=O)n2c(nnc2-c2ccccc2)S1`, the survival was 94%.

Consider `O=C(CSc1ncc2c(n1)-c1ccccc1N(Cc1ccc(F)cc1)S2(=O)=O)c1ccc(Cl)cc1`, for which the survival is 89%.

In the case of `O=C(Nc1nnc(S(=O)(=O)N2CCCCC2)s1)c1ccccc1Br`, the survival was 61%.

Consider `c1ccc(OCCn2c(COc3ccccc3)nc3ccccc32)cc1`, for which the survival was 0% (active).
